Test results as given in article PMC11062922 (Nature Chemical Biology, 2023).
Like-named read-outs stand apart in the source and are kept apart here.

What was measured:
Set-up in all cases: species or system human, MV4-11 + K-562 + COLO205 + SK-N-BE2 + OVCAR-8
[1] = test system: DAPK3; conditions: read-out: apparent Kd; compound concentrations: 100 nM and 1000 nM (sheet 'Samples'), CATDS: 6.6145961365307402E-3; n = 1
[2] = test system: ACOX3; conditions: read-out: apparent Kd; compound concentrations: 100 nM and 1000 nM (sheet 'Samples'), CATDS: 4.2441767473343E-3; n = 1
[3] = test system: CDK1; conditions: read-out: apparent Kd; compound concentrations: 100 nM and 1000 nM (sheet 'Samples'), CATDS: 4.2052312432732299E-3; n = 1
[4] = test system: FN3K; conditions: read-out: apparent Kd; compound concentrations: 100 nM and 1000 nM (sheet 'Samples'), CATDS: 4.2262124169733604E-3; n = 1
[5] = test system: GRAMD1A; conditions: read-out: apparent Kd; compound concentrations: 100 nM and 1000 nM (sheet 'Samples'), CATDS: 3.9512769472384501E-3; n = 1
[6] = test system: MAP3K3; conditions: read-out: apparent Kd; compound concentrations: 100 nM and 1000 nM (sheet 'Samples'), CATDS: 4.1000911479265297E-3; n = 1
[7] = test system: SPR; conditions: compound concentrations:0.3nM, 1nM, 3nM, 10nM, 30nM, 100nM, 300nM, 1000nM,R2:0.99512909296274499,slope:1.24359258072984,EC50 Standard Error, by the legend:Standard error of the EC50 estimation as provided by the drc package.
[8] = test system: TGFBR2; conditions: compound concentrations:0.3nM, 1nM, 3nM, 10nM, 30nM, 100nM, 300nM, 1000nM,R2:0.95772159417417102,slope:0.90025260883160396,EC50 Standard Error, by the legend:Standard error of the EC50 estimation as provided by the drc package.
[9] = test system: NME2;NME2P1; conditions: read-out: apparent Kd, n = 1
[10] = test system: ADK; conditions: read-out: apparent Kd, compound concentrations: 100 nM and 1000 nM (sheet 'Samples'), n = 1
[11] = test system: CDC42; conditions: read-out: apparent Kd, n = 1
[12] = test system: GALK1; conditions: read-out: apparent Kd, compound concentrations: 100 nM and 1000 nM (sheet 'Samples'), n = 1
[13] = test system: MCM5; conditions: read-out: apparent Kd, compound concentrations: 100 nM and 1000 nM (sheet 'Samples'), n = 1
[14] = test system: MTHFD1; conditions: read-out: apparent Kd, compound concentrations: 100 nM and 1000 nM (sheet 'Samples'), n = 1
[15] = test system: RAB5C; conditions: read-out: apparent Kd, n = 1
[16] = test system: PRKACG; conditions: read-out: apparent Kd, compound concentrations: 100 nM and 1000 nM (sheet 'Samples'), n = 1
[17] = test system: EIF2AK1; conditions: read-out: apparent Kd, n = 1
[18] = test system: IARS; conditions: read-out: apparent Kd, compound concentrations: 100 nM and 1000 nM (sheet 'Samples'), n = 1
[19] = test system: NNT; conditions: read-out: apparent Kd, compound concentrations: 100 nM and 1000 nM (sheet 'Samples'), n = 1
[20] = test system: PKM; conditions: read-out: apparent Kd, n = 1
[21] = compound concentrations:100 nM and 1000 nM (sheet 'Samples')
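Throughout, for EC50: competition pulldown with Kinobeads ε in cell lysates, inhibitor preincubated 45 min at 4 °C, bound kinases quantified by LC–MS/MS against DMSO control.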
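Throughout, for Kd: competition pulldown with Kinobeads ε in cell lysates, inhibitor preincubated 45 min at 4 °C, bound kinases quantified by LC–MS/MS against DMSO control.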

## O=C1N=C(NCCc2ccc(Cl)cc2)S/C1=C\c1ccc2ncccc2c1 [RO4498479-000]
[1]
  potency estimated from few doses: 2.11 µM

## Cn1ncc2c(N)ncnc21 [SKF-18267]
[2]
  potency estimated from few doses: 1.16 µM
[3]
  potency estimated from few doses: 1.18 µM
[4]
  potency estimated from few doses: 1.17 µM
[5]
  potency estimated from few doses: 1.38 µM
[6]
  potency estimated from few doses: 1.26 µM

## Cl.NCc1ccc(-c2nc(-c3ccc(Cl)c(O)c3)c(-c3ccncc3)[nH]2)cc1 [SB-476429-A]
[7]
  EC50: 0.0328 µM
[7]; read-out: apparent Kd
  Kd: 0.0328 µM
[8]
  EC50: 0.871 µM
[8]; read-out: apparent Kd
  Kd: 0.767 µM

## Cc1cccc(Nc2nc(N[C@H]3CCNC3)ncc2C(N)=O)c1.Cl [GSK2197149A]
[9]; [21]
  potency estimated from few doses: 1.46 µM

## O=C1N=C(NCc2c(Cl)cccc2Cl)S/C1=C\c1ccc2ncccc2c1 [RO4600445-000]
[10]; CATDS: 0.24369856841726101
  potency estimated from few doses: 1.35 µM

## Cl.Cl.NC(CNC(=O)c1cc(Br)c(-c2ccnc3[nH]ccc23)s1)c1ccccc1.NC(CNC(=O)c1cc(Br)c(-c2ccnc3[nH]ccc23)s1)c1ccccc1 (stereo not shown) [GSK1322949A]
[11]; compound concentrations: 100 nM and 1000 nM (sheet 'Samples'), CATDS: 2.9749426965709602E-2
  potency estimated from few doses: 1.24 µM
[12]; CATDS: 2.6759379349231501E-2
  potency estimated from few doses: 1.6 µM
[13]; CATDS: 2.5853375360702799E-2
  potency estimated from few doses: 1.76 µM
[14]; CATDS: 2.96394051410106E-2
  potency estimated from few doses: 1.25 µM
[15]; compound concentrations: 100 nM and 1000 nM (sheet 'Samples'), CATDS: 2.6344655895194399E-2
  potency estimated from few doses: 1.67 µM

## Cc1ccccc1-n1ncc(C(=O)c2ccccc2)c1N [RO1151248-000]
[16]; CATDS: 2.9121921896178699E-2
  potency estimated from few doses: 0.613 µM

## CCN(CC)Cc1ccc(Nc2nccc(-c3cnn4ncccc34)n2)cc1 [GW780056X]
[14]; CATDS: 2.2377842490129501E-2
  potency estimated from few doses: 0.921 µM

## CCn1c(-c2cccnc2O)nc2cnccc21 [SB-736715]
[17]; compound concentrations: 100 nM and 1000 nM (sheet 'Samples'), CATDS: 1.2624621535744099E-2
  potency estimated from few doses: 1.92 µM

## CCn1c(-c2nonc2N)nc2c(C#CC(C)(C)O)nc(O[C@@H](CN)c3ccccc3)cc21.O=C(O)C(F)(F)F [GSK1007102B]
[17]; [21]
  potency estimated from few doses: 0.996 µM

## O=C(O)C(F)(F)F.O=c1[nH]ccc2nc(N[C@@H]3CCNC3)nc(Nc3ccc4c(c3)S(=O)(=O)CC4)c12 [GSK2181306A]
[18]; CATDS: 8.0761213761314007E-3
  potency estimated from few doses: 1.86 µM

## COc1cc(Nc2nccc(-c3cnn4ncccc34)n2)cc(OC)c1 [GW801372X]
[13]; CATDS: 1.9115246172466901E-2
  potency estimated from few doses: 1.39 µM

## COc1ccc(-c2cc3c(N)ncnc3o2)cc1 [GW642138X]
[19]; CATDS: 0.135417913174183
  potency estimated from few doses: 1.07 µM

## COc1cc(Nc2nccc(N3CCC(NC(=O)c4cccc(NC(C)=O)c4)C3)n2)cc(OC)c1OC (stereo not shown) [GSK1379754A]
[20]; compound concentrations: 100 nM and 1000 nM (sheet 'Samples'), CATDS: 8.1586836054847095E-2
  potency estimated from few doses: 1.9 µM

## CS(=O)(=O)Nc1cccc(-c2ccc3c(NC(=O)C4CC4)n[nH]c3c2)c1 [SB-742864]
[12]; CATDS: 0.105390971488214
  potency estimated from few doses: 1.82 µM
[9]; compound concentrations: 100 nM and 1000 nM (sheet 'Samples'), CATDS: 0.103585369709675
  potency estimated from few doses: 1.91 µM

## CC(C)Nc1cc(-c2ccc3c(N)n[nH]c3c2)nc(N)n1 [GSK2221681A]
[11]; [21]
  potency estimated from few doses: 1.53 µM

## O=C1N=C(NCc2cccs2)O/C1=C\c1ccc2ncccc2c1 [RO4624208-000]
[10]; CATDS: 4.98118638137824E-2
  potency estimated from few doses: 1.39 µM

## COc1ccc(Nc2nccc(NCCNC(=O)Nc3cc(C)ccc3C)n2)cc1 [GSK1379899A]
[18]; CATDS: 4.14736343029877E-2
  potency estimated from few doses: 1.92 µM

## Nc1nc(-c2ccc3c(N)n[nH]c3c2)cc(N2CCCC(NC(=O)c3ccccc3)C2)n1 (stereo not shown) [GSK2286775B]
[15]; [21]
  potency estimated from few doses: 1.52 µM

## Cl.Cl.NCC(NCc1ccc(-c2ccnc3[nH]ccc23)s1)c1ccccc1.NCC(NCc1ccc(-c2ccnc3[nH]ccc23)s1)c1ccccc1 (stereo not shown) [GSK1321565A]
[20]; [21]
  potency estimated from few doses: 2.05 µM

## NS(=O)(=O)c1ccc(N/N=C2\C(=O)Nc3ccc4ncccc4c32)cc1 [GW305178X]
[16]; CATDS: 4.9106390332169098E-2
  potency estimated from few doses: 1.03 µM

## Cl.Nc1nc(-c2ccc3c(c2)C(=Cc2cc(Br)c(O)c(Br)c2)C(=O)N3)cs1 [GW407323A]
[19]; CATDS: 3.26521392467971E-2
  potency estimated from few doses: 0.987 µM
